About 5,100 (2.5%) of roughly 200,000 compounds were called active. Only a selection was taken, and actives are over-represented in it overall. Unmarked numbers belong to inactive results.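 Rule for the calls: active = activation above the screen-wide mean activation plus 3 SD (cut at about 130% in these data); inactive = the rest.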
Test: STAT1 signaling activators, primary screen, cell-based, HTS, luciferase reporter (AID 932);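 note: raw ratio to IFN-gamma control signal so 100% means no change and 0% no light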
Details: NIH 3T3 STAT1-luciferase reporter, IFN-gamma, luminescence; at 5.5 µM; hits give high values; 100% = IFN-gamma alone, no compound

Row | SMILES | activation (% of control)
1 | O=C(Nc1ccc(NC(=O)c2cccs2)cn1)c1ccco1 | 142% (active)
2 | CN(C)CCCCCN(C)Cc1cc2ccccc2o1 | 91.6%
3 | CC(=O)c1ccc(NC(=O)c2ccc3c(Cl)c4c(nc3c2)CCCC4)cc1 | 113%
4 | Cc1noc(C)c1S(=O)(=O)Nc1ccc(C(=O)N2CCN(c3ccc(F)cc3)CC2)cc1 | 98.8%
5 | Cc1noc(C)c1/C=N/Nc1ccc2ccccc2n1 | 157% (active)
6 | COCCN(CCOC)C(=S)Nc1ccccc1Cl | 91.7%
7 | CC(C)CNC(=S)NC(=O)c1ccc(Cl)cc1 | 136% (active)
8 | COc1ccccc1-n1c(C)nc2cc(C(=O)NCc3ccc4c(c3)OCO4)ccc21 | 98.5%
9 | Cc1cccc(NC(=O)c2ccc3nsnc3c2)c1C | 104%
10 | O=C(O)Cc1sc(-c2ccc(C(=O)O)cc2)nc1-c1ccccc1 | 93.7%
11 | CCc1nc(C)cn1S(=O)(=O)c1cc([N+](=O)[O-])ccc1Cl | 87.5%
12 | Cc1nn(-c2ccc([N+](=O)[O-])cc2)c(N)c1-c1ccccc1 | 164% (active)
13 | CC(=O)Nc1ccc(S(=O)(=O)Oc2ccc(/C=N/N=C3/NC(=O)C(CC(=O)O)S3)cc2)cc1 (centres undefined) | 97.8%
14 | CCCC(=O)N1c2ccc(-c3csc(N)n3)cc2CC1C (centres undefined) | 150% (active)
15 | O=C(OCc1ccccc1F)c1ccc2c(c1)OCCO2 | 139% (active)
16 | Cc1ccc(NC(=S)N(CCN(C)C)Cc2cccs2)cc1C | 97.2%
17 | CC(C)(C)C(=O)c1cnc(Nc2ccccc2)s1 | 156% (active)
18 | Cc1ccc(NC(=O)CNCc2ccccn2)cc1S(=O)(=O)N(C)C | 97.7%
19 | COc1cc(N=Cc2c(O)[nH]c3ccccc23)cc(OC)c1OC | 115%
20 | O=C(NCCc1c[nH]c2ccccc12)C(=O)NCC1CCCO1 (centres undefined) | 109%
21 | COc1ccc(NC(=O)Nc2ccc3nsnc3c2)cc1 | 146% (active)
22 | Cc1cccc(C)c1NC(=O)C(c1ccccc1)N1CC(=O)Nc2ccccc21 (centres undefined) | 94.6%
23 | Cc1ccc(N(C(=O)c2ccc(S(=O)(=O)N(C)C)cc2)C2C=CS(=O)(=O)C2)cc1 (centres undefined) | 96.7%
24 | CCCCN(CC)C(=S)Nc1ccc2nc3n(c(=O)c2c1)CCCCC3 | 91%
25 | CCCc1nnc(NC(=O)c2cccs2)s1 | 115%

Row | SMILES | activation (% of control)
26 | CC(Oc1ccccc1F)C(=O)NN (centres undefined) | 98%
27 | Cc1ccc(-n2c(C)cc(C(=O)CSc3nnc4ccccn34)c2C)cc1 | 150% (active)
28 | CCOc1ccc(-c2nnc(-c3ccco3)o2)cc1 | 93.5%
29 | COc1cc(OC)c(C(=O)OCC(=O)N2CC(=O)Nc3ccccc32)cc1OC | 97%
30 | COc1ccc(OCC(=O)NNC(=O)c2cccc(C)c2)cc1 | 103%
31 | COc1ccc(S(=O)(=O)N2CCN(C(=O)c3cc(C)oc3C)CC2)cc1 | 90.8%
32 | S=C(NCCc1ccccc1)N1CCCCC1 | 122%
33 | Cc1nc([N+](=O)[O-])cn1CC(=O)Nc1ccc2c(c1)OCO2 | 101%
34 | Cc1cc(O)c(NC(=O)c2ccc(C)c([N+](=O)[O-])c2)cc1C | 103%
35 | Cc1nonc1C(=O)N/N=C/c1ccc(O)cc1 | 135% (active)
36 | CC(C)(C)C1CCC(=NNC(=O)c2cc(-c3ccccc3)n[nH]2)CC1 (centres undefined) | 113%
37 | CCC(=O)NC(=S)Nc1ccc(NC(=O)c2ccco2)c(Cl)c1 | 109%
38 | Cc1cccc(N2CCN(C(=O)/C=C/c3ccco3)CC2)c1C | 99.5%
39 | C/C(CC(=O)Nc1ccc(C)cc1C)=N\NC(=O)C(C)C | 102%
40 | OC(c1nnc(-c2ccccc2)o1)c1cccs1 (centres undefined) | 117%
41 | CN(C)/C=C(/C(=O)c1ccc(F)cc1)S(=O)(=O)c1ccc(F)cc1 | 106%
42 | CN(C)CCN=c1cc(-c2ccccc2)oc2ccc(Cl)cc12 | 148% (active)
43 | O=C(C1=C[C@H](c2coc3ccccc3c2=O)C[C@H](OCc2ccc(CO)cc2)O1)N1CCOCC1 | 102%
44 | Cc1nn(Cc2ccc(Cl)cc2)c(Cl)c1/C=N/NC(=O)c1cccnc1 | 94.4%
45 | COc1ccc(/C=N/Nc2nc3ccccc3c(=O)[nH]2)cc1 | 155% (active)
46 | CCOc1ccc(/C=N/Nc2nncc(-c3ccccc3)n2)cc1OC | 107%
47 | C/[N+]([O-])=C\c1ccc([N+](=O)[O-])o1 | 99.5%
48 | Cc1cc(O)ccc1-c1cnc2ccccc2n1 | 108%
49 | CCC(C)N(C(=O)COC(=O)C1C(C(=O)OC)=C(C)NC(C)=C1C(=O)OC)C1CCS(=O)(=O)C1 (centres undefined) | 102%
50 | CC(C)(C)C(=O)NCCCNc1ccc([N+](=O)[O-])cc1 | 112%

Row | SMILES | activation (% of control)
51 | Cn1c(=NC(=O)c2ccco2)sc2cccc(F)c21 | 135% (active)
52 | COc1ccc(-c2nn(-c3ccccc3)cc2/C=C\C(=O)Nc2ccc(C(=O)O)cc2)cc1 | 103%
53 | CNC(=S)Nc1ccc([N+](=O)[O-])cc1 | 96.9%
54 | COc1cc(OC)cc(-c2nnc(SCC(=O)Nc3ccc(C(=O)O)cc3)s2)c1 | 92.8%
55 | CSc1ccc(C#N)cc1NC(=O)c1cccc(Cl)c1 | 106%
56 | Cc1nc(N2CCOCC2)nc2c1CCCC2 | 98.4%
57 | C#CCOCCOCCOCCNc1nc(N2CCN(C(=O)C(Cc3ccc(O)cc3)n3cc(C(N)CC(C)C)nn3)CC2)nc(N2CCN(C(=O)C(Cc3ccc(O)cc3)n3cc(C(N)C(C)CC)nn3)CC2)n1 (centres undefined) | 109%
58 | CCC(=O)N1c2ccc(S(=O)(=O)CCC(=O)N3CCN(c4ccccc4)CC3)cc2CC1C (centres undefined) | 101%
59 | COc1ccc(-c2cc(C(=O)NCCCn3ccnc3)no2)cc1 | 110%
60 | CCOc1ccc(C(C)=O)cc1CSc1nnc(-c2ccncc2)n1CCOC | 99.7%
61 | O=C(NC1CCCC1)C(NS(=O)(=O)c1ccc(Br)s1)c1ccccc1 (centres undefined) | 94.7%
62 | COc1ccc(-c2cn(-c3ccc(OC)cc3)c(=S)[nH]2)cc1 | 110%
63 | CC(C)(C)NC(=O)NC(=O)COC(=O)C1(C)CC1(Cl)Cl (centres undefined) | 104%
64 | COc1cccc(C(=O)Nc2cc3c(cc2Br)OCCCO3)c1 | 141% (active)
65 | CN(CCOc1ccc(Br)cc1)CC(=O)Nc1cccc(S(=O)(=O)NC2=NCCC2)c1 | 97.5%
66 | C/C(=N/NS(=O)(=O)c1ccccc1)c1ccc(NC(=O)C(F)(F)F)cc1 | 105%
67 | CN1C(=O)/C(=C/C=C2\SCCN2C)OC1=S | 158% (active)
68 | COc1cccc(CNC(=O)CCC2CCCN(C(=O)c3ccoc3C)C2)c1 (centres undefined) | 105%
69 | Cc1oc2cc([N+](=O)[O-])c(O)c([N+](=O)[O-])c2c1C(=O)c1ccc(Br)cc1 | 94%
70 | COc1ccc(/C=N/Nc2nc3ccccc3o2)cc1OC | 153% (active)
71 | COc1ccc(OC)c(Nc2nc(-c3ccc(O)c(O)c3)cs2)c1 | 102%
72 | N#Cc1cccc(Nc2c3c(nc4ccccc24)CCCC3)c1 | 85.5%
73 | COc1ccccc1Nc1ncnc2c1oc1ccccc12 | 137% (active)
74 | COc1ccc(/C=C/C(=O)Nc2cccnc2)cc1OC | 112%
75 | Cc1ccc(NC(=S)NCc2ccccc2Cl)c(C)c1 | 96.8%

Row | SMILES | activation (% of control)
76 | O=C(CCc1nc2ccccc2c(=O)[nH]1)OCC(=O)c1cccc(Cl)c1 | 93.7%
77 | CC(NC(=O)COC(=O)c1ccc2c(c1)OCO2)c1ccccc1 (centres undefined) | 102%
78 | Cc1cc(Cl)ccc1OCc1nc(-c2ccncc2)no1 | 151% (active)
79 | CCn1ncc(CNC(=O)C2(C)CC2(Br)Br)c1C (centres undefined) | 90%
80 | O=C(Cn1c(-c2cncs2)nc2ccccc21)NC1CCCC1 | 103%
81 | CCC(=O)Nc1c(C)n[nH]c1C | 102%
82 | CCc1nnc(NC(=O)CSc2nc(SC)ns2)s1 | 101%
83 | Cn1cccc1C(C#N)c1ccccc1C#N (centres undefined) | 100%
84 | C=CCn1c(SCC(N)=O)nnc1-c1cc2c(s1)CCC(CC)C2 (centres undefined) | 121%
85 | CN(C)S(=O)(=O)c1ccc(N2CCCC2=O)c([N+](=O)[O-])c1 | 108%
86 | C(=N\Nc1ccc2ccccc2n1)/c1ccc2c(c1)OCO2 | 35.8%
87 | CCOC(=O)c1ccc[n+](CC(=O)Nc2ccccc2OC(F)F)c1 | 98.5%
88 | CCN(CC)c1ccc(C(=O)OCC(=O)c2ccco2)cc1 | 149% (active)
89 | COc1ccc(/C=N/NC(=O)CNC(=O)c2ccc(S(=O)(=O)N3CCCC3)cc2)c(OC)c1 | 99.5%
90 | COc1ccc(-c2nn3c(-c4ccccc4)nnc3s2)cc1OC | 114%
91 | COc1ccc(-c2csc(-c3cccs3)n2)cc1OC | 182% (active)
92 | O=C(c1ccc(F)cc1)N1CCCC(c2nc(-c3cccs3)no2)C1 (centres undefined) | 96.9%
93 | Cc1ncc(CC(=O)n2cc(C(=O)c3cc(Cl)ccc3O)cn2)s1 | 103%
94 | COc1cc(/C=N/N=C(\N)c2nonc2N)cc(OC)c1OC | 102%
95 | COc1cc(OC)cc(C(=O)N[C@H](C(=O)Nc2nc3ccccc3[nH]2)C(C)C)c1 | 96.1%
96 | COc1ccc(C(=O)/C=C/Nc2ccccn2)cc1 | 23.6%
97 | Cc1cccc(-n2c(C)cc(/C=N/NC(N)=S)c2C)c1 | 110%
98 | O=C(COC(=O)/C=C/c1nc2ccccc2s1)Nc1ccccc1Oc1ccccc1 | 95.5%
99 | O=C(Cn1cc(C(F)(F)F)ccc1=O)N/N=C/c1ccc(Cl)cc1Cl | 116%

Reference: PubChem BioAssay AID932 (The Scripps Research Institute Molecular Screening Center, 2007)
